The values below come from PubChem BioAssay AID493056 (National Center for Advancing Translational Sciences (NCATS), 2011).

The whole screen tested about 360,000 compounds, of which about 2,400 (0.67%) were called active. This is one part of a sample in which actives are shown more often than they occur. Rule as the data show it: active = enhancement above about 30%; inactive = the rest.

Sequence of Thyrotropin-releasing hormone receptor (Homo sapiens) (P34981 whole entry, looked up): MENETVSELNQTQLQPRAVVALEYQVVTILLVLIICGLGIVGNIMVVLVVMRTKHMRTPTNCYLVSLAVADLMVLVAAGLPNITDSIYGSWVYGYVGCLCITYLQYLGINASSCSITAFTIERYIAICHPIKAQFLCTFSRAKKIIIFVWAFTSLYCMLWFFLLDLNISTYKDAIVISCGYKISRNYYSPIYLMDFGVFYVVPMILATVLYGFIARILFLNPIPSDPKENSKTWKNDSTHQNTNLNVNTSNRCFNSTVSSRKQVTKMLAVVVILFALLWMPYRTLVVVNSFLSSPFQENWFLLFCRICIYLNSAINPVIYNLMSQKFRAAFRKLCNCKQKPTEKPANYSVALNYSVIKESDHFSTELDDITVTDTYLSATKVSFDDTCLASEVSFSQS

In this test the target is Thyrotropin-releasing hormone receptor (Homo sapiens) (UniProt P34981). In words: qHTS for Small Molecule Agonists and Allosteric Enhancers of Human TRH Receptor: Primary Screen for Enhancers. Also: 0% is about no effect. To be noted: TRHR cells, fluo-8 calcium fluorescence, EC20 TRH enhancement; at 2 µM; active compounds read high. The text has this:
NIH Chemical Genomics Center [NCGC] NIH Molecular Libraries Probe Centers Network [MLPCN] MLPCN Grant: MH089816-01 Assay Submitter (PI): Marvin Gershengorn This project aims to identify small drug-like molecules that activate (agonists) the thyrotropin releasing hormone (TRH) receptor (TRHR) or enhance its TRH-stimulated activity (allosteric enhancers). TRHR, a drug-accessible cell surface receptor expressed in specific brain regions, and its ligand TRH have been implicated in several central nervous system disorders, including depression and anxiety. Small molecule TRHR agonists or allosteric enhancers that are metabolically stable and able to cross the blood-brain barrier might serve as probes to elucidate the roles of brain TRH receptors in animal models, and might be valuable as lead compounds for the development of drugs to treat patients with central nervous system disorders. Upon TRHR-Gq activation in TRHR cells, intracellular calcium is released from stores in the endoplasmic reticulum. […] This primary screen measures compound-induced enhancement of an EC20 stimulation of the receptor by its native ligand.
For the HTS assay freshly prepared cells are plated at a density of 2000/well in 3 ul of complete DMEM medium containing 10% serum in 1536-well plates and cultured over night at 37 C in a humidified incubator with 5% CO2. The next day, 2 ul of a no wash calcium dye (ABD Bioquest) was added to the cells and plates were incubated at room temperature for 1 hour. For the assay, assay plates were loaded into the FDSS kinetic plate reader. A 10 cycle (1 second/cycle) baseline measurement is taken and then the FDSS online 1536 pintool delivers 23 nl of compound library (as well as TRH controls) to the plate. The plate is measured for kinetically at 1 cycle/sec for 180 seconds and is considered to be the agonist portion of the assay (eg, compounds which activate a positive calcium response during this portion are flagged as potential agonists). Following the 180 second read, 1 ul of either an EC20 (positive modulation assay) is delivered by an onboard pipette head. Measurements are taken kinetically for an additional 180 seconds. TRHR FDSS Screening Protocol 1. Reagent, 3 uL 2000 cells/well 1536 TC treated Black plate in media containing 10% FCS 2. Time, 18 hours, 33.5C 5% CO2 (cells grown at 37C) 3. Reagent, 2 uL ABD fluo-8 Ca dye 4. Time, 30 min-1.5hrs hours, Room temp (6 plates/batch) 5. Detector, EX 480/EM 530C, FDSS 10 cycles baseline (1sec/cycle) 6. Compound, 23 nL of stock solution from library 7. Detector, EX 480/EM 530C, FDSS 230 cycles (1sec/cycle) Agonist mode 8. Compound, 1 ul EC20 of TRH made up in HEPES HBSS, 10 nM final 9. Detector, EX 480/EM 530C, FDSS 100 cycles (1sec/cycle) Potentiator mode
On the technique in general: In qHTS, concentration-response curves come from the screen itself.
For `COc1ccc(CNCCc2c[nH]c3ccccc23)cc1OC`, the enhancement was 8.12% (inactive).

Take `CC(C)N(CC#CCC1(O)c2ccccc2-c2ccccc21)C(C)C`: the enhancement was -0.877% (inactive).

Regarding `Cc1cccc(Cn2cccc(C(=O)Nc3ccc4c(c3)OCCO4)c2=O)c1`, the enhancement is -1% (inactive).

Turning to `CCC(C)n1c(O)c(/C=N/Nc2nc3c(c(=O)n(C)c(=O)n3C)n2C)c(=O)[nH]c1=S` (stereo not given), the enhancement was -2.9% (inactive).

Turning to `C/C(CCc1c[nH]c2ccccc12)=N\O`, the enhancement was 30.5% (active).

In the case of `Cc1ccc(-c2nc3ccccc3c(=O)n2-c2ccc(Br)cn2)cc1`, the enhancement is 3.56% (inactive).

With `CCOP(=S)(OCC)C(O)CCCCCn1c(=O)c(F)cn(C2CCCO2)c1=O` (stereo not given), the enhancement was 31.8% (active).

`Cc1ccc(-n2c(/C=C/c3cccc(C(F)(F)F)c3)nc3ccccc3c2=O)cc1`: the enhancement was -5.54% (inactive).

Consider `CC(C)(C)c1ccc(OC(=O)N2CCCCC2)cc1`, for which the enhancement was 2.54% (inactive).

With `O=C(OCCN1CCOCC1)C1(c2ccccc2)CCCC1`, the enhancement is -3.33% (inactive).

In the case of `CC(C)Oc1cccc(C(=O)C2CCCN(C3CCOCC3)C2)c1` (stereo not given), the enhancement is 5.95% (inactive).

Regarding `CCC/C(=N\O)c1c[nH]c2ccccc12`, the enhancement is -0.263% (inactive).

In the case of `C[N+]1(C)CCOC(O)(c2ccc(-c3ccc(C4(O)C[N+](C)(C)CCO4)cc3)cc2)C1` (stereo not given), the enhancement is 36.7% (active).

Turning to `O=C(c1cc(S(=O)(=O)N2CCOCC2)ccc1F)N1CCC2(CC1)OCCO2`, the enhancement was 5.79% (inactive).

With `CC(C)c1ccc(OCC(=O)N2CCN(C)CC2)c(Br)c1`, the enhancement is -3.04% (inactive).
